Rows were chosen to be rich in hits. Some 3.3% of all compounds tested hit in one or more screens of this group.
RE007 growth inh – less growth of the S. pombe RE007 Vpr strain. 360,000 compounds, 0.21% hits. Potency, µM (highest dose often 92.2 µM), for inactives: at the top dose activity change, negative = less growth, most hits filed as inhibitors. S. pombe RE007 Vpr strain, BacTiter-Glo ATP luminescence, 24 h; active = well fitted falling curve with a large enough effect; inconclusive = small, poorly fitted or top-dose-only effect; inactive = no such curve, though single readings can be large or run the other way; also: potency is read from the fitted curve at half-maximal effect; % is scaled to controls: 0 for no effect and ±100 for the full control effect; nearly all actives have a fitted effect of over 50% in size
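Fission yeast RE007 carrying one integrated HIV-1 vpr copy, seeded at OD 0.01 in PMG+AL medium with 23 nL pinned compound. Grown 24 h at 30 degrees; viability read by BacTiter-Glo luminescence after 5 min.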
TbPYK inhibitor – inhibitors of Trypanosoma brucei pyruvate kinase | Q57TT1 | TbPYK enzyme, Kinase-Glo Plus ATP luminescence, 45 min | Potency, µM (doses to about 76.8 µM), for inactives: top-dose activity, negative = inhibition, most hits filed as inhibitors | 410,000 compounds, 0.12% hits; also: potency is read from the fitted curve at half-maximal effect; % is scaled to controls: 0 for no effect and ±100 for the full control effect; nearly all actives have a fitted effect of over 50% in size
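Assay buffer: 50 mM TEA pH 7.2, 100 mM KCl, 10 mM MgCl2, 0.05% BSA, 0.01% Tween-20. Pyruvate kinase from T. brucei plus substrate met compound, then ADP (130 uM final). Luminescence was read post 45 min RT.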
Sm TGR inh – inhibitors of Schistosoma mansoni thioredoxin glutathione reductase; Q962Y6; purified TGR, DTNB reduction, TNB absorbance 405 nm; Potency, µM (doses to about 114 µM), without a hit: at the top dose activity change, negative = inhibition, actives largely listed as inhibitors; 360,000 compounds, 3% hits; AID 485364; also: potency is read from the fitted curve at half-maximal effect; % is scaled to controls: 0 for no effect and ±100 for the full control effect; nearly all actives have a fitted effect of over 60% in size
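First, TGR (20 nM dispensed) and NADPH were mixed with compound. Second, a 15 min room-temperature incubation followed. Third, further NADPH and then DTNB were added to start the reaction. Finally, TNB absorbance was monitored kinetically.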
LmPK inhibitor – LmPK (Leishmania mexicana) enzyme inhibition | purified LmPK, Kinase-Glo ATP luminescence, 1 h | 290,000 compounds, 0.37% hits | Potency, µM (highest dose often 57.5 µM), for the others: at the highest dose activity change, negative = inhibition, most hits filed as inhibitors | Q27686; also: potency is read from the fitted curve at half-maximal effect; % is scaled to controls: 0 for no effect and ±100 for the full control effect
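Pyruvate kinase activity monitored as ATP production (luciferase luminescence). Conditions: 0.1 nM enzyme, 0.5 mM PEP, 0.1 mM ADP, 1 h, RT; normalized against uninhibited and no-enzyme wells.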
FBPA Giardia inh – inhibitors of Giardia lamblia fructose-1,6-bisphosphate aldolase | purified Giardia FBPA | Potency, µM (highest dose often 59.6 µM), inactives show at the top dose activity, negative = inhibition, usual class: inhibitors | 290,000 compounds, 0.71% hits | AID 2451; also: potency is read from the fitted curve at half-maximal effect; % is scaled to controls: 0 for no effect and ±100 for the full control effect; nearly all actives have a fitted effect of over 55% in size
Target sequence (A8B2U2 whole entry, looked up): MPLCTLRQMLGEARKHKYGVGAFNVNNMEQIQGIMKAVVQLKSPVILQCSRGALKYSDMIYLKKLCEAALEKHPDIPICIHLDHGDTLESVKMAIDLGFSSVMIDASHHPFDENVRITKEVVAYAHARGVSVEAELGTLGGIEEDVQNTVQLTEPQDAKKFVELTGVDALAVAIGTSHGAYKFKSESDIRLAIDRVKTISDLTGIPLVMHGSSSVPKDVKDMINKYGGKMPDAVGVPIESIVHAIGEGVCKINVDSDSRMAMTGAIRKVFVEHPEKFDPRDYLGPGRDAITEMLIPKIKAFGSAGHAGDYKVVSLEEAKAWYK
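40 nM FBPA preincubated 10 min at RT with compound (up to 57.5 uM final), then substrate plus GAPDH/TPI/NAD/arsenate coupling and diaphorase/resazurin added. Fluorescence read after 20 min at RT, 525/598 nm.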
LmPK confirm – Inhibits Leishmania mexicana pyruvate kinase, confirmation | shares compounds with LmPK inhibitor | purified LmPK, Kinase-Glo ATP luminescence, 1 h | Potency, µM (top dose mostly 57.5 µM), inactives show at the top dose activity change, negative = inhibition, actives largely listed as inhibitors | 150 compounds, 40% hits | AID 2559;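 active = compounds giving a full or partial concentration-response curve, as inhibitors or activators; inconclusive = weak, top-dose-only or unclear curve responses; inactive = no response at any tested dose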
The depositor's hits bear a star; ? = inconclusive; / = no result shown; [ ] = dose if it differs, or a comment. Unless noted, calls follow the shape of the dose curve; as a rule, active = well fitted curve in the direction sought with a large enough effect; inconclusive = small, poorly fitted or top-dose-only effect, or another doubt; inactive = no such curve, though single readings can be large; an effect the other way counts as inactive or inconclusive.

SMILES	RE007 growth inh	TbPYK inhibitor	Sm TGR inh	LmPK inhibitor	FBPA Giardia inh	others
O=C(NNC(=S)NCc1ccccc1)c1cccc([N+](=O)[O-])c1	-13%	-13%	-3%	0%	8%
CCOC(=O)c1ccc(NC(=O)Nc2ccc3c4c(cccc24)C(=O)N3CC)cc1	3%	-12%	2%	2%	-15%	LmPK confirm=2%
N#C/C(=N\Nc1ccccc1)C(=N)N1CCCCC1	6%	-9%	1%	-1%	-5%
S=c1[nH]nc(COc2ccccc2)n1/N=C/C=C/c1ccco1	20%	?	13µM*	1%	?
Cn1c(N=Nc2ccccc2)nc2ccccc21	16µM*	14µM*	-3%	2.2µM*	-23%	LmPK confirm=7.3µM*
c1ccc(CCNc2ccc3nncn3n2)cc1	4%	-1%	-4%	-3%	1%
Cc1cc(S(=O)(=O)N2CCCC(N(C)CCc3ccccn3)C2)c(C)cc1Cl (configuration not stated)	-12%	-10%	45µM*	6%	/
O=C1C=CC(=Nc2ccc3c(c2)Cc2cc(F)ccc2-3)O1	3.2µM*	?	/	/	/
COc1ccc2c(c1)O[C@@H](c1ccc3c(c1)OCO3)[C@H](OC(=O)Nc1cc(OC)c(OC)c(OC)c1)C2=O	/	/	-1%	1%	-12%
COc1ccccc1CNC(=O)C1CCC(=O)N(CCCc2ccccc2)C1 (configuration not stated)	13%	9%	-9%	1%	8%
Cc1onc(-c2ccccc2)c1C(=O)Nc1nnc(COc2ccc(Cl)cc2)s1	?	?	-2%	-2%	2%
COc1ccc(CCNC(=S)NC(=O)c2ccccc2)cc1C	-14%	0%	3.5µM*	3%	-11%
CCC(=O)N1CCCC(C(=O)Nc2nc3ccccc3n2C)CC1 (configuration not stated)	-5%	0%	/	/	/
O=C(c1ccc(Br)s1)N1CCN(c2ncccn2)CC1	-1%	-4%	3%	2%	2%
COc1ccccc1NC(=O)COC(=O)c1oc2ccccc2c1C	8%	2%	10%	-4%	-16%
CC(C)[C@H](N)c1nnc(SCc2ccc(Cl)cc2)o1	1%	0%	-34%	-1%	-4%	LmPK confirm=-2%
CN(C)C(=O)CSc1ccccc1C(=O)OCC(=O)NC1CC1	14%	-5%	-7%	/	/
Cc1cc(-c2ccco2)n2c(nc3ccccc32)c1C#N	22%	-21%	50µM*	4%	3%
CN(CCOC(=O)/C=C/c1ccco1)Cc1ccccc1	-4%	-4%	2.5µM*	14%	-22%
Cc1ccc(C(=O)NNC(=S)NC(=O)c2ccccc2)cc1	-16%	-12%	/	/	/
Cc1ccc(Nc2nc(N)c3ccccc3n2)cc1Cl	-13%	1%	3%	-1%	14%
COc1ccc2[nH]cc(C(=O)CN(C)C)c2c1	-3%	4%	/	/	/
CCOC(=O)[C@H]1[C@H]2COc3ccc(C)cc3[C@@H]2N2C(=O)CN(Cc3ccco3)C(=O)[C@@]12C	4%	-14%	14µM*	/	/
Cc1ccc[n+](-c2nc([O-])sc2C=O)c1	-19%	-14%	-15%	2%	-26%
CN1CCN(/N=C/c2nc(-c3ccc(Cl)cc3)n3ccccc23)CC1	-1%	-5%	?	4%	?
SMILES	RE007 growth inh	TbPYK inhibitor	Sm TGR inh	LmPK inhibitor	FBPA Giardia inh	others
CC(c1ccccc1)N1CCN(C(=O)CCl)CC1 (configuration not stated)	-8%	7%	45µM*	-1%	-11%
CC1=C(CC(=O)O)c2cc(F)ccc2/C1=C\c1ccc(S(C)(=O)=O)cc1	/	2%	/	/	19%
N#CCSc1nc2ccccc2c(=O)n1CCCC(=O)NCc1ccco1	5%	6%	-1%	-5%	6%
Cc1ccc(NC(=S)N/N=C2\CCCCC2C)cc1 (configuration not stated)	7%	-7%	-24%	0%	-16%
CCOC(=O)C1CCCN(C(=O)CCc2nnc(-c3ccc(C(C)=O)s3)o2)C1 (configuration not stated)	-11%	5%	16µM*	5%	-4%
CC(C)C(=O)N1CCN(c2nc(-c3ccc(Cl)cc3)cs2)CC1	?	-4%	32µM*	-1%	-20%
CN1c2ccccc2C(C)(C)C12CCCC(=O)N2 (configuration not stated)	-9%	-17%	20µM*	4%	?
O=C(NC1CCCC1)C(c1ccc(Cl)cc1)N(Cc1ccc(F)cc1)C(=O)CCl (configuration not stated)	?	-2%	7.1µM*	0%	-7%
CN(Cc1ccco1)c1nc(-c2cccnc2)nc2ccccc12	/	/	/	/	-5%
Cc1ccc2c(c1)N(Cc1ccccc1)C(=O)C(C)S2 (configuration not stated)	12%	1%	/	/	/
CCOCCn1ccc2c(OCC(=O)Nc3cc(C(F)(F)F)ccc3Cl)cccc2c1=O	/	-6%	5%	/	/
CC(C)(C)NC(=O)C(c1ccncc1)N(C(=O)Cn1nnc(-c2ccc(F)cc2)n1)c1ccccc1 (configuration not stated)	5%	0%	?	8.9µM*	-27%	LmPK confirm=-6%
Cc1ccc(C23CC4CC(CC(CC(=O)NC(C)(C)CO)(C4)C2)C3)cc1	-3%	-3%	-22%	-3%	-5%
CN(C)c1ccc(N=Nc2nc3ccccc3n2C)cc1	11µM*	14µM*	-16%	4µM*	-10%	LmPK confirm=3.7µM*
O=C1NC(=O)C(=Cc2ccc(-c3ccccc3[N+](=O)[O-])o2)C(=O)N1	5%	16µM*	-3%	-18%	-23%
C=C(C)C(=O)Nc1cccc(C2=NOC3(C2)C[C@@H](C(N)=O)N(C(=O)/C=C/C=C/C)C3)c1 (some centres not stated)	4%	-14%	8.9µM*	-4%	-6%
O=CN/C=C/c1cc(O)ccc1O	-3%	-21%	6.3µM*	4.5µM*	?	LmPK confirm=?
CCOC(=O)CNS(=O)(=O)c1cc(-c2nn(C)c(=O)c3ccccc23)ccc1C	11%	-10%	-3%	2%	-12%	LmPK confirm=7%
C=CCn1c(C)cc(C)c(C#N)c1=O	-11%	-4%	-1%	6%	13%
O=C(CCl)N1CCN(S(=O)(=O)Cc2ccccc2)CC1	8%	1%	16µM*	/	/
C/C=C\C=C/C(=O)Nc1cccc(C2=NOC3(C2)C[C@H](C(N)=O)N(C(=O)CC)C3)c1 (some centres not stated)	-9%	-20%	1.8µM*	5%	-19%
CC(C)C(=O)Nc1c(C(=O)N2CCN(c3ccccc3F)CC2)oc2ccccc12	/	-2%	3%	/	/
COc1ccc(/C(O)=C2/C(=O)C(=O)N(Cc3cccnc3)C2c2ccco2)cc1OC (configuration not stated)	4%	0%	-4%	0%	9%	LmPK confirm=4%
COc1ccc(-n2c(CCC(=O)O)ccc2-c2ccccc2)c(OC)c1	/	-1%	8.9µM*	/	/

Screens (PubChem)
